Measured values: article PMC5540273 (PLoS ONE, 2017)

Columns and labels:
Settings in all cases: concentration: 1 μM, replicates: in singlicate; n = 1
SGK3 = tested on: SGK3
SGK = tested on: SGK
SIK2 = tested on: SIK2
SIK = tested on: SIK
SLK = tested on: SLK
SNARK = tested on: T1, SNARK
T1 construct: gene NUAK2

SNRK = tested on: SNRK
SRC = tested on: SRC
SRMS = tested on: SRMS
SRPK1 = tested on: SRPK1
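Note: KINOMEscan kinase panel screen.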

SMILES | %Inh (SGK3) | %Inh (SGK) | %Inh (SIK2) | %Inh (SIK) | %Inh (SLK) | %Inh (SNARK) | %Inh (SNRK) | %Inh (SRC) | %Inh (SRMS) | %Inh (SRPK1)
COc1ccc(Nc2nccc(N3CCC(NC(=O)c4cc5ccccc5s4)C3)n2)cc1 (centres unmarked) [GSK1379738] | 7% | 0% | 0% | 0% | 4% | 6% | 0% | 0% | 0% | 17%
NS(=O)(=O)c1cccc(N/C=C2\C(=O)Nc3ccc(S(=O)(=O)Cc4c(Cl)cccc4Cl)cc32)c1 [GSK398099] | 5% | 0% | 0% | 0% | 15% | 0% | 0% | 0% | 0% | 19%
CCCCc1nn2ncccc2c1-c1ccnc(NC2CC2)n1 [GW684374] | 2% | 0% | 0% | 0% | 0% | 9% | 0% | 0% | 0% | 12%
COc1ccc(Nc2nccc(N3CCC(NC(=O)C(C)c4ccc(Cl)cc4)C3)n2)cc1 (centres unmarked) [GSK1379735] | 0% | 10% | 13% | 0% | 33% | 0% | 48% | 0% | 2% | 39%
CNc1cc(-c2ccc3c(N)n[nH]c3c2)nc(N)n1 [GSK2224810] | 7% | 0% | 13% | 0% | 0% | 2% | 0% | 0% | 0% | 46%
Cc1ccc(NC(=O)c2ccc(Cl)cc2)cc1-c1ccc(C(=O)Nc2ccncc2)cc1 [GSK1398467] | 0% | 0% | 0% | 0% | 19% | 0% | 0% | 0% | 0% | 13%
O=C(Nc1n[nH]c2cc(-c3ccsc3)ccc12)C1CC1 [SB-732932] | 26% | 6% | 0% | 4% | 0% | 29% | 15% | 0% | 13% | 45%
CC(C)c1cc(-c2ccc3c(N)n[nH]c3c2)nc(N)n1 [GSK2250882] | 4% | 0% | 0% | 0% | 14% | 0% | 0% | 0% | 8% | 60%
CC(=O)c1c(C)c2cnc(Nc3ccc(N4CCNCC4)cn3)nc2n(C2CCCC2)c1=O | 5% | 0% | 10% | 0% | 0% | 0% | 8% | 0% | 0% | 32%
O=C1NC(=O)C(c2ccc(Cl)cc2)=C1Nc1ccc(O)cc1 [SB-340867] | 6% | 0% | 0% | 0% | 9% | 0% | 0% | 0% | 0% | 18%
CN1c2ccc(-c3ccc(C(N)=O)cc3)cc2-c2[nH]ncc2S1(=O)=O | 0% | 0% | 10% | 8% | 2% | 0% | 0% | 7% | 4% | 0%
O=C1NC(=O)C(c2ccc(Cl)cc2)=C1Nc1cccc(Cl)c1 [SB-317651] | 0% | 0% | 0% | 0% | 14% | 0% | 0% | 2% | 0% | 0%
c1ccc(-c2ccnc3[nH]ccc23)cc1 [SB-693578] | 10% | 18% | 25% | 0% | 6% | 48% | 0% | 0% | 0% | 0%
COc1cc2ncnc(Nc3cccc(Br)c3)c2cc1OC.Cl [GI230329] | 0% | 22% | 0% | 0% | 65% | 3% | 23% | 20% | 21% | 34%
COc1ccc(Nc2nccc(N3CCC(NC(=O)C(C)c4ccc(Cl)cc4)CC3)n2)cc1 (centres unmarked) [GSK1379812] | 0% | 0% | 0% | 54% | 28% | 0% | 0% | 10% | 0% | 10%
CS(=O)(=O)CCNCc1nc(-c2ccc3ncnc(Nc4ccc(OCc5ccccc5)c(Cl)c4)c3c2)cs1.Cl [GW582764] | 0% | 11% | 0% | 6% | 14% | 0% | 0% | 0% | 0% | 10%
Cc1cnc(N)c(/C=C/c2cncc(C(=O)NCCc3ccc(Cl)cc3Cl)c2)c1.Cl [GSK190937] | 0% | 0% | 0% | 0% | 0% | 0% | 0% | 0% | 24% | 24%
